# Screening results from PubChem BioAssay.
# PfHsp90 set2 – growth inhibition of PfHsp90-expressing yeast, primary screen, antimalarial PfHsp90 inhibitor project, S. cerevisiae, BacTiter-Glo luminescence, single point, set 2 | BacTiter-Glo ATP, 48 h; yeast lacking PDR1 and PDR3 efflux regulators | inhibition, % at 9.4 µM | 310,000 tested, 0.32% active;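 active = every replicate shows inhibition above about 80%, whatever the replicate mean, limit read from the data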;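 also: 0% = DMSO neutral controls and 100% = 20 µM radicicol positive controls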
# tim10-1 inh – growth inhibitors of tim10-1 mutant yeast, primary screen, luminescence, uHTS | S. cerevisiae tim10-1 ts strain growth, BacTiter-Glo, 24 h | 330,000 tested, 2.2% active | inhibition, % at 20 µM;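 active = inhibition of at least 40%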;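 also: mutant grown at 25 °C; 0% = DMSO wells with yeast and 100% = wells holding no yeast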
# tim23-1 inh – growth inhibitors of tim23-1 mutant yeast, primary screen, luminescence, uHTS. inhibition, % at 20 µM. S. cerevisiae tim23-1 growth, BacTiter-Glo luminescence, 24 h. 330,000 tested, 1.3% active;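 active = growth inhibition of the mutant yeast at or above 50%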;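 also: temperature-sensitive mutant grown at 25 °C; plate controls were DMSO-treated mutant yeast for no effect and medium wells lacking yeast for full effect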
# TIM10 inh – growth inhibitors of isogenic TIM10 control yeast, primary screen, counter-screen for tim10-1 yeast inhibitor project, luminescence, uHTS. S. cerevisiae TIM10 strain growth, BacTiter-Glo luminescence, 24 h. inhibition, % at 10 µM. 330,000 tested, 1.4% active. AID 463195, 2010;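 active = inhibition of 40% or more at the single tested concentration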;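 also: wild-type TIM10 isogenic control strain grown at permissive 25 °C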
# NLRP3 yeast inh – NALP3 inflammasome inhibitors in reconstituted yeast, primary screen, luminescence, uHTS; Yeast reconstituted NLRP3/ASC/caspase-1, beta-gal luminescence, 24 h; AID 2825, 2010; inhibition, % at 10 µM; 330,000 tested, 0.39% active;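 active = inhibition of 50% or more; inactive = inhibition below 50%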;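 also: plate controls were induced DMSO wells for no effect and uninduced yeast grown without galactose for full effect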
# tim10-1 conf – growth inhibitors of tim10-1 mutant yeast, confirmation, single concentration, luminescence, S. cerevisiae; shares compounds with tim10-1 inh; S. cerevisiae tim10-1 ts strain growth, BacTiter-Glo, 24 h; inhibition, % at 20 µM; 7,400 tested, 56% active; AID 463213, 2010;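 active = inhibition of yeast growth at or above a set limit in either of two repeat tests at 20 µM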;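 also: tim10-1 mutant grown at permissive 25 °C to find synthetic lethal compounds; 0% = DMSO yeast wells and 100% = medium wells without yeast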
# TIM10 conf – growth inhibitors of wild-type TIM10 yeast, confirmation, counter-screen for tim10-1 synthetic lethality project, single concentration, luminescence, S. cerevisiae. shares compounds with TIM10 inh. S. cerevisiae tim10 strain growth, BacTiter-Glo luminescence, 24 h. inhibition, % at 10 µM. 4,600 tested, 63% active;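 active = inhibition of yeast growth at or above a set limit in either of two replicates at 10 µM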;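 also: this counterscreen used the strain with wild-type TIM10; 0% = yeast with DMSO and 100% = medium wells lacking yeast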
# tim23-1 confirm – tim23-1 mutant yeast growth inhibitors, confirmation, luminescence, single concentration; shares compounds with tim23-1 inh; S. cerevisiae tim23-1 growth, BacTiter-Glo luminescence, 24 h; inhibition, % at 20 µM; 4,400 tested, 83% active;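 active = inhibition above about 39% in either of two replicate wells at 20 µM, limit read from the data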;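 also: temperature-sensitive tim23-1 mutant grown at 25 °C; 0% = DMSO wells with yeast and 100% = medium wells without yeast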
# The depositor's hits bear a star; · = not tested or not shown. The list is not random: actives were taken first. Their share in the collection is about 3.7%.
SMILES,PfHsp90 set2,tim10-1 inh,tim23-1 inh,TIM10 inh,NLRP3 yeast inh,tim10-1 conf,TIM10 conf,tim23-1 confirm
Cc1cc(C)cc(N=C2NC(=O)/C(=C/c3cccs3)S2)c1,-2,7,13,13,18,·,·,·
CN(C)c1ccc(C2Nc3cccc4cccc(c34)N2)cc1,-7,57*,40,66*,14,58*,67*,·
O=C(Nc1ccc2oc(-c3ccncc3)nc2c1)c1ccc([N+](=O)[O-])o1,-37,45*,69*,53*,-11,68*,75*,79*
CCOc1cccc(NC(=O)/C(C#N)=C/c2cccnc2)c1,-4,52*,79*,42*,0,55*,56*,77*
S=C1NCCc2ccc(Cl)cc2C1c1ccccc1Cl (stereo unspecified),-10,44*,59*,47*,-37,21,4,37
Oc1ccc(CN2CCN(Cc3ccccc3)CC2)c2cccnc12,·,21,-40,17,-12,·,·,·
Cc1n[nH]c(C)c1CCNC(=O)C1CCC(=O)N(Cc2ccccc2F)C1 (stereo unspecified),7,1,10,4,12,·,·,·
Cc1cc(=O)[nH]c(N/N=C/c2ccc(Br)s2)n1,-10,2,16,3,6,·,·,·
CCOCCCNC(=O)C1CCN(C(=O)Nc2ccc(Cl)cc2)CC1,0,9,-15,-4,0,·,·,·
CC1CCCN(S(=O)(=O)c2ccc(C(=O)Nc3nnc(C4CC4)o3)cc2)C1 (stereo unspecified),·,46*,53*,29,7,19,·,34
FC(F)(F)c1nnc(-c2ccccc2)nc1Sc1ccc(Cl)cc1,-7,51*,62*,31,16,49*,·,47*
CCC(C(=O)OC)(C(=O)OC)c1ccc([N+](=O)[O-])cc1,·,11,10,5,-7,·,·,·
O=c1cc(CN2CCN(S(=O)(=O)c3ccc4ccccc4c3)CC2)nc2sccn12,-20,33,34,25,11,·,·,·
O=C(O)[C@@H]1CSC2c3ccccc3C(=O)N21 (stereo partly specified),-9,8,14,-1,15,·,·,·
O=C(Oc1ccc(Br)cc1C(=O)/C=C/c1ccccc1F)c1ccco1,-141,41*,60*,70*,-11,40*,62*,43*
CCOC(=O)C1CCN(C2=NC(=O)/C(=C/c3ccc(Cl)cc3)S2)CC1,-50,49*,50*,32,34,32*,·,44*
CCCSc1nc(O)c(C(c2ccc(OC)c(O)c2)c2c(O)nc(SCCC)n(C)c2=O)c(=O)n1C,-5,2,2,4,-5,·,·,·
CCN(Cc1nc(-c2cccc(C)c2)no1)C(=O)c1ccco1,2,-5,10,9,22,·,·,·
O=C(c1cc(-c2ccccc2Cl)nc2ccccc12)N1CCN(c2ccccc2O)CC1,·,23,40,20,18,·,·,·
COc1ccc(CCNC(=O)c2c(O)c3cccc4c3n(c2=O)CC4)cc1OC,11,43*,53*,57*,17,-36,30*,45*
O=C(CCCC(=O)N(CC(=O)NC1CCCCC1)c1ccccc1F)Nc1ccccn1,-39,2,16,-8,12,·,·,·
COc1ccc(CN(C(=O)c2cnccn2)C(C(=O)Nc2ccc(F)cc2)c2ccccc2)cc1 (stereo unspecified),7,26,11,8,8,·,·,·
C/C(=N\NC(=O)c1ccc(CN2CCc3ccccc3C2)cc1)c1ccccc1O,21,47*,74*,45*,14,29,48*,79*
Cc1ccccc1-c1cc(C(=O)Nc2sc(C)c(C)c2C(N)=O)c2ccccc2n1,-13,42*,54*,31,24,31*,·,42*
